From PubChem
KCNQ2 enhance = KCNQ2 (rat) channel potentiation; hit rate 0.54% among 310,000; O88943; CHO-K1 KCNQ2, FluxOR thallium flux fluorescence; active compounds read high; B-score at 10 µM;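 active = fluorescence ratio B-score at least 3 SD of library B-scores, with initial fluorescence B-score within 3 of them, cut at about 5.3 in these data; same plate scores as AID 2156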;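 also: B-score of peak minus minimum over baseline fluorescence ratio after K+ and Tl+ stimulus; positive B-score means potentiation of KCNQ2 with more thallium influx and brighter signal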
KCNQ2 inh = KCNQ2 (rat) channel inhibition. O88943. CHO-K1 KCNQ2, FluxOR thallium flux, 20 min; active compounds read low. B-score at 10 µM. hit rate 1.1% among 310,000. AID 2156;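 active = fluorescence ratio B-score at most minus 3 library SDs, with starting brightness B-score within 2 library SDs, cut at about -5.5 in these data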
Active calls of the source: *. Compounds with a hit are over-represented: about 1.6% of the library has one in this group of screens.

For O=[N+]([O-])c1ccc(-[n+]2c(-c3ccccc3)cc(-c3ccccc3)cc2-c2ccccc2)cc1 the results were KCNQ2 enhance 0.04 and KCNQ2 inh inactive.
CN[C@H]1C[C@H]2O[C@@](C)([C@H]1OC)n1c3ccccc3c3c4c(c5c6ccccc6n2c5c31)C(=O)NC4 was read as KCNQ2 enhance 9.27* and KCNQ2 inh inactive.
For CCc1cc(=O)[nH]c(SCCCF)n1 the results were KCNQ2 enhance 0.52 and KCNQ2 inh inactive.
`CCOC(=O)C1=C(NC(=S)NC(=O)c2ccccc2)c2ccccc2CC12CCCC2` gave KCNQ2 inh inactive.
`CCC1(C)OC(c2ccccc2)=C/C(=C/C=C2C(=O)NC(=O)NC2=O)O1` (stereo not drawn) gave KCNQ2 inh inactive.
Screening CN1C(=O)NC(=O)[C@]2(Cc3ccccc3N3CCN(c4ccccc4)CC32)C1=O (stereo partly drawn) returned KCNQ2 inh inactive.
Screening O=C(CCc1nc(-c2ccccc2F)no1)N1CCC2(CC1)OCCO2 returned KCNQ2 inh inactive.
For COCCCn1c(N)c(C(=O)OCCOC)c2nc3ccccc3nc21 the results were KCNQ2 enhance 0.78 and KCNQ2 inh inactive.
Screening CCOc1cc(C2NCc3ccccc3-n3cccc32)ccc1O (stereo not drawn) returned KCNQ2 inh inactive.
For CCCCNC(=O)c1c(N)n(CCCOC)c2nc3ccccc3nc12 the results were KCNQ2 enhance -8.49 and KCNQ2 inh -8.49*.
O=C(COc1ccc(Br)cc1)N1CCN(Cc2c[nH]c3ccccc23)CC1 was read as KCNQ2 enhance -5.82 and KCNQ2 inh -5.82*.
For Oc1ccccc1CN(CCc1ccccc1)Cc1ccccc1 the results were KCNQ2 enhance -6.05 and KCNQ2 inh -6.05*.
COc1ccc(-c2cc(-c3ccccc3)[n+](C)c(-c3ccccc3)c2)cc1 was read as KCNQ2 inh inactive.
Screening CC(C)(C)C(=O)c1cn(Cc2ccccc2)c2ccccc12 returned KCNQ2 enhance 0.19 and KCNQ2 inh inactive.
For Cc1cccc(OP(=O)(Oc2ccccc2)OC(c2ccccc2)C(F)(F)F)c1 (stereo not drawn) the results were KCNQ2 enhance -6.49 and KCNQ2 inh -6.49*.
O=C1N[C@H](Cc2ccccc2)C(=O)N2[C@@H]3[C@H](C[C@@H]12)c1ccccc1N3OOSc1ccccc1 was read as KCNQ2 inh inactive.
O=C1C2CCCN2C(c2cccs2)N1c1ccccn1 (stereo not drawn) was read as KCNQ2 inh inactive.
`CC1CN(C(=O)CCC(=O)N2CCC3(CC2)OCCO3)c2cc(Cl)ccc2O1` (stereo not drawn) gave KCNQ2 enhance 1.06 and KCNQ2 inh inactive.
`CCC(C)C(=O)N[C@@H](c1ccccc1)[C@@H](O)C(=O)O[C@H]1C[C@@]2(O)[C@@H](OC(=O)c3ccccc3)C3[C@](C)(C(=O)[C@H](OC(C)=O)C(=C1C)C2(C)C)[C@@H](O)C[C@H]1OC[C@@]31OC(C)=O` (stereo partly drawn) gave KCNQ2 inh inactive.
O=C(Cn1ncc2c3ccccc3n(Cc3ccccc3F)c2c1=O)N1CCC2(CC1)OCCO2 was read as KCNQ2 enhance 15.5* and KCNQ2 inh inactive.
Screening C=CCn1c(O)c(C(C)=Nc2cc(OC)ccc2OC)c(=O)[nH]c1=O returned KCNQ2 enhance 0.07 and KCNQ2 inh inactive.
Screening O=C1NC(=O)[C@]2(Cc3ccccc3N3CCN(c4ccccc4)CC32)C(=O)N1Cc1ccccc1 (stereo partly drawn) returned KCNQ2 enhance -5.7 and KCNQ2 inh -5.7*.
CCCCn1c(=O)c(C(=O)NCc2ccccc2OC)c(O)c2ccccc21 was read as KCNQ2 enhance -6.22 and KCNQ2 inh -6.22*.
For Cc1ccc2cc(CNCCc3ccccc3C)c(=O)[nH]c2c1 the results were KCNQ2 enhance 1.1 and KCNQ2 inh inactive.
CN1CCCN(C(=O)COc2ccc(F)cc2F)CC1 was read as KCNQ2 inh inactive.
Cc1[nH]c2ccc(OC(F)(F)F)cc2c1CCNCc1cccc([N+](=O)[O-])c1 was read as KCNQ2 inh inactive.
Screening CC(=O)c1ccc(-c2ccccc2)cc1 returned KCNQ2 enhance 0.72 and KCNQ2 inh inactive.
`O=P(Nc1cccc(Cl)c1)(Oc1ccccc1)Oc1ccccc1` gave KCNQ2 enhance -5.57 and KCNQ2 inh -5.57*.
For COC(=O)C1=C(c2cccc(OC)c2OC)C[C@@H]2CC[C@H]1N2C(=O)NCc1ccccc1 the results were KCNQ2 inh inactive.
For Cc1ccccc1-n1c(O)c(/C=N/N2CCOCC2)c(=O)[nH]c1=S the results were KCNQ2 inh inactive.
`Cc1cccc(-n2c(O)c(C)c(=O)[nH]c2=S)c1` gave KCNQ2 enhance 0.92 and KCNQ2 inh inactive.
O=C(O)CC[N+](=O)[O-] was read as KCNQ2 enhance 0.68 and KCNQ2 inh inactive.
O=[N+]([O-])c1cc(Cl)c(O)c(-[n+]2c(-c3ccccc3)cc(-c3ccccc3)cc2-c2ccccc2)c1 was read as KCNQ2 inh inactive.
Screening CCN1CCN(Cc2ccc(C)cc2)CC1 returned KCNQ2 enhance 1.27 and KCNQ2 inh inactive.
Screening Cc1nc2ccccc2c(=O)n1-c1ccc(Br)cn1 returned KCNQ2 inh inactive.
Screening C#C[C@]1(O)CCC2C3CCC4=C/C(=N/OCC(=O)NC(C)C(=O)NC(CCSC)C(=O)O)CC[C@]4(C)C3CC[C@@]21C (stereo partly drawn) returned KCNQ2 enhance 1.84 and KCNQ2 inh inactive.
For C/C1=C\[C@@H](C)C/C=C/[C@H]2[C@@H]3O[C@]3(C)[C@@H](C)[C@H]3[C@H](Cc4c[nH]c5ccccc45)NC(=O)[C@]32C(=O)/C=C/C(=O)[C@@H]1O the results were KCNQ2 enhance 8.3* and KCNQ2 inh inactive.
For O=C(c1cccs1)c1cn(Cc2ccccc2Cl)c2ccccc12 the results were KCNQ2 enhance -7.33 and KCNQ2 inh -7.33*.
Screening CN1CCC(N(C)c2nc(-c3ccc([N+](=O)[O-])cc3)nc3ccccc23)CC1 returned KCNQ2 enhance -5.99 and KCNQ2 inh -5.99*.
For CCCCn1c(O)c(C(C)=Nc2ccc(C(=O)O)cc2)c(=O)[nH]c1=O the results were KCNQ2 enhance 5.62* and KCNQ2 inh inactive.
`C=C(C=O)CC1CC(O)[C@]2(C)OC3CC4OC5C[C@]6(C)O[C@]7(C)CCC8OC9C[C@]%10(C)OC%11C(C)=CC(=O)OC%11CC%10OC9C[C@@H](C)C8OC7CC6O[C@]5(C)CC5OC5C4OC3CC2O1` (stereo partly drawn) gave KCNQ2 enhance -5.57 and KCNQ2 inh -5.57*.
Cc1ccc(C)c(NP(=O)(Oc2ccccc2)Oc2ccccc2)c1 was read as KCNQ2 enhance 0.73 and KCNQ2 inh inactive.
For CC/C(=N\N1CCCCCC1)c1c(O)n(-c2ccccc2C)c(=O)[nH]c1=O the results were KCNQ2 enhance 1.6 and KCNQ2 inh inactive.
`O=C(NCCO)c1nsnc1NCCCl` gave KCNQ2 inh inactive.
